Measured values published in PubChem BioAssay AID624256 (NMMLSC, 2012).
The whole screen tested about 360,000 compounds, of which about 3,700 (1%) were called active. Inconclusive results (about 2%) are left out.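 The calls were made as follows: active = normalized GFP-positive differentiation at or above the plate's own cutoff, the solvent-only control mean plus 3 SD; inconclusive = no clear call, values can overlap the other calls; inactive = the rest.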 What follows is part of a selection rich in actives, with near analogues and random picks from the rest.

Test: HoxA9-arrested leukemia cell differentiation promoters – flow cytometry, MLPCN library, primary screen (AID 624256);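 as to GFP+ MAC1+ double positive: cells exposed to compound for four days before flow analysis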;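 as to normalized GFP-positive differentiation: cells exposed to compound for four days before flow analysis; 0% = DMSO wells and 100% = fulvestrant positive control at 5 µM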
Conditions: ER-HoxA9 myeloid progenitors, lysozyme-GFP differentiation, at 10 µM; GFP+ MAC1+ double positive: measured here: differentiation confirmed by MAC1 staining, stronger effect = higher value; normalized GFP-positive differentiation: stronger effect = higher value

Q: What does the source list for `CCC(C(=O)OC)n1cnc2scc(-c3ccc(C)cc3)c2c1=O` (stereo not drawn)?
A: GFP+ MAC1+ double positive: 0.9%; outcome: inactive

Q: Which GFP+ MAC1+ double positive does the source give for `O=C(O)c1ccccc1-c1cccc2nncn12` here?
A: 0.5%

Q: And the outcome?
A: inactive

Q: For `Cc1noc(C)c1C(=O)N1CCC1(C)C(=O)NS(=O)(=O)c1ccc(C#N)cc1` (stereo not drawn), which GFP+ MAC1+ double positive is on record?
A: 1.2%

Q: What about the outcome of the same compound?
A: inactive

Q: Which results are given for `COc1ccc(CN2CCC(C)(Oc3cccc(F)c3)C2)c2ccccc12` (stereo not drawn)?
A: GFP+ MAC1+ double positive: 0.4%; outcome: inactive

Q: For `O=C(NCc1ccc(F)cc1F)[C@@H]1CCCN1C(=O)[C@@H]1CCCN1C(=O)c1cccc(Cl)c1`, which GFP+ MAC1+ double positive is on record?
A: 0.5%

Q: What about the outcome of the same compound?
A: inactive

Q: What does the source list for `COc1ccc(C2OC(CCc3ccccc3)Cc3[nH]c(=S)[nH]c(=O)c32)cc1` (stereo not drawn)?
A: GFP+ MAC1+ double positive: 1.5%; outcome: inactive

Q: With `O=C(CCCN1C(=O)CCC1=O)Nc1ccc(Cl)c(C(F)(F)F)c1` as the compound, how does the GFP+ MAC1+ double positive read?
A: 8.3%

Q: What about the normalized GFP-positive differentiation of the same compound?
A: 22.8% (active)

Q: What does the source list for `Cc1ccc(/C=C2\SC(=S)N(CCC(=O)Nc3ccc(O)cc3)C2=O)cc1`?
A: GFP+ MAC1+ double positive: 17.3%; normalized GFP-positive differentiation: 264% (active)

Q: What does the source list for `COc1cc(N2CCCC2)c(OC)cc1/C=C(/C#N)c1cccc(Br)c1`?
A: GFP+ MAC1+ double positive: 15%; normalized GFP-positive differentiation: 258% (active)

Q: Which GFP+ MAC1+ double positive does the source give for `O=[N+]([O-])c1ccccc1Nc1ccc(O)cc1` here?
A: 0.4%

Q: What about the outcome of the same compound?
A: inactive

Q: With `CCc1nc2ccc(C(=O)Nc3cccc(OC)c3)cn2c1N(CCC(C)C)CCN(C)C` as the compound, how does the GFP+ MAC1+ double positive read?
A: 1.2%

Q: And the outcome?
A: inactive

Q: Which GFP+ MAC1+ double positive does the source give for `O=C(Nn1c(-c2ccc(Cl)cc2)nc2ccccc2c1=O)c1cccnc1Cl` here?
A: 2.1%

Q: What about the normalized GFP-positive differentiation of the same compound?
A: 151% (active)

Q: Which GFP+ MAC1+ double positive does the source give for `N#CC1=C(N)Oc2c(ccc3cccnc23)C1c1ccncc1` (stereo not drawn) here?
A: 0%

Q: What about the outcome of the same compound?
A: inactive

Q: With `O=C(Cc1nc2ccccc2[nH]c1=O)c1ccc(Cl)cc1` as the compound, how does the GFP+ MAC1+ double positive read?
A: 72.3%

Q: What about the normalized GFP-positive differentiation of the same compound?
A: 347% (active)

Q: Which GFP+ MAC1+ double positive does the source give for `Cc1cc(=O)oc(C)c1C(=O)Nc1cnc2ccccc2c1` here?
A: 1%

Q: And the normalized GFP-positive differentiation?
A: 6.77% (active)

Q: What does the source list for `O=C(Cn1cc(-c2nnnn2-c2ccc(Cl)cc2)c(=O)c2ccccc21)c1ccccc1`?
A: GFP+ MAC1+ double positive: 7.2%; normalized GFP-positive differentiation: 37.5% (active)

Q: With `CC(C)n1c(CN2CCN(Cc3ccccc3)CC2)nc2ccccc21` as the compound, how does the GFP+ MAC1+ double positive read?
A: 0.1%

Q: And the outcome?
A: inactive

Q: Which results are given for `CCCc1c(-c2ccccc2F)ncn1Cc1ccccc1OC`?
A: GFP+ MAC1+ double positive: 1.4%; outcome: inactive

Q: Which results are given for `CC(C)(C)C1C/C(=C/c2ccco2)C(=O)/C(=C/c2ccco2)C1` (stereo not drawn)?
A: GFP+ MAC1+ double positive: 0.5%; normalized GFP-positive differentiation: 92.8% (active)

Q: What does the source list for `CN1OC[C@@H]2CN(C(=O)C(C)(C)C)[C@H](c3ccc(-n4ccnc4)cc3)C[C@@H]21`?
A: GFP+ MAC1+ double positive: 0.2%; outcome: inactive

Q: With `COc1ccccc1CNC(=O)C1CCN(C(=O)[C@@H]2Cc3ccccc3CN2)CC1` as the compound, how does the GFP+ MAC1+ double positive read?
A: 4.9%

Q: And the outcome?
A: inactive

Q: Which GFP+ MAC1+ double positive does the source give for `O=C(C[C@H]1CC[C@@H](NC(=O)c2ccncc2)[C@@H](CO)O1)NCC1CC1` here?
A: 0.9%

Q: What about the outcome of the same compound?
A: inactive

Q: Which GFP+ MAC1+ double positive does the source give for `COc1ccccc1N(CC(=O)Nc1ccccc1C(=O)N1CCCC1)S(C)(=O)=O` here?
A: 0.3%

Q: What about the outcome of the same compound?
A: inactive

Q: With `CCOC(=O)c1ccn(S(=O)(=O)c2ccc(C)cc2)c1-c1ccccc1` as the compound, how does the GFP+ MAC1+ double positive read?
A: 1.4%

Q: What about the outcome of the same compound?
A: inactive

Q: For `Cc1ccc(-c2csc(NC(=O)C3=COCCO3)n2)cc1C`, which GFP+ MAC1+ double positive is on record?
A: 0%

Q: What about the outcome of the same compound?
A: inactive

Q: With `c1ccc(COc2nsnc2N2CCOCC2)cc1` as the compound, how does the GFP+ MAC1+ double positive read?
A: 2.7%

Q: What about the outcome of the same compound?
A: inactive

Q: Which GFP+ MAC1+ double positive does the source give for `COc1ccccc1CN1CCCC(N2CCN(c3ccc(F)cc3)CC2)C1` (stereo not drawn) here?
A: 0.5%

Q: What about the outcome of the same compound?
A: inactive

Q: With `CNC[C@H]1OCc2cnnn2CCCC(=O)N([C@H](C)CO)C[C@@H]1C` as the compound, how does the GFP+ MAC1+ double positive read?
A: 0.8%

Q: What about the outcome of the same compound?
A: inactive

Q: Which GFP+ MAC1+ double positive does the source give for `O[C@H]1C[C@H](c2ccc(Cl)cc2)N(Cc2cccs2)C[C@@H]1n1cc(C2CC2)nn1` here?
A: 3.6%

Q: What about the normalized GFP-positive differentiation of the same compound?
A: 19.2% (active)

Q: With `NC(c1csc(NC(=O)Nc2cccc(C(F)(F)F)c2)n1)C1CCCCC1` (stereo not drawn) as the compound, how does the GFP+ MAC1+ double positive read?
A: 1.4%

Q: What about the outcome of the same compound?
A: inactive

Q: Which GFP+ MAC1+ double positive does the source give for `CC1CCCCC1NC(=O)COC(=O)Cc1ccc(Cl)cc1` (stereo not drawn) here?
A: 1.4%

Q: And the outcome?
A: inactive

Q: What does the source list for `Cc1cccc(-c2cnc(C(O)c3ccc4ccccc4c3)[nH]2)c1` (stereo not drawn)?
A: GFP+ MAC1+ double positive: 0.2%; outcome: inactive

Q: Which GFP+ MAC1+ double positive does the source give for `CC(C)CN1C(=O)CN(S(C)(=O)=O)CC1(C)C(=O)NCc1ccccc1` (stereo not drawn) here?
A: 1.1%

Q: And the outcome?
A: inactive

Q: Which GFP+ MAC1+ double positive does the source give for `CCCCC[C@H](C)N1C[C@@H](COCc2ccccc2)Oc2cc(N3CC[C@@H](N(C)C)C3)ccc2S1(=O)=O` here?
A: 1.2%

Q: And the outcome?
A: inactive

Q: Which GFP+ MAC1+ double positive does the source give for `CCOc1ccc(CCN2C(=S)N([C@@H](CC(C)C)CN3CCC[C@@H]3CN3C(=S)NC[C@@H]3Cc3ccc(O)cc3)C[C@@H]2Cc2ccc(O)cc2)cc1` here?
A: 0.7%

Q: And the outcome?
A: inactive

Q: For `CN1CCN(c2ccc3c(c2)OC[C@H](Cc2ccccc2)NS3(=O)=O)CC1`, which GFP+ MAC1+ double positive is on record?
A: 1%

Q: What about the outcome of the same compound?
A: inactive

Q: With `O=C(O)c1ccc(N/N=C/c2cn(-c3ccccc3)nc2-c2cccs2)cc1` as the compound, how does the GFP+ MAC1+ double positive read?
A: 0.5%

Q: And the normalized GFP-positive differentiation?
A: 10.8% (active)

Q: For `O=S(=O)(Nc1cc(Cl)ccc1N1CCOCC1)c1ccccc1Cl`, which GFP+ MAC1+ double positive is on record?
A: 0.3%

Q: What about the outcome of the same compound?
A: inactive

Q: Which results are given for `COC(=O)[C@]12CCCCC=C1N(Cc1ccc3c(c1)OCO3)C(=O)[C@H](CC(=O)N1CCOCC1)C2`?
A: GFP+ MAC1+ double positive: 1.1%; outcome: inactive

Q: With `CC(C)OC(=O)c1ccc(NCc2cc(O)ccc2O)cc1Cl` as the compound, how does the GFP+ MAC1+ double positive read?
A: 7.3%

Q: What about the normalized GFP-positive differentiation of the same compound?
A: 354% (active)

Q: With `CN(CC(=O)Nc1ccc(Cl)c(C(F)(F)F)c1)C(=O)CCC(=O)c1ccccc1` as the compound, how does the GFP+ MAC1+ double positive read?
A: 1%

Q: What about the outcome of the same compound?
A: inactive

Q: With `CCOC(=O)C1C(C)C(C(C)(C)C)N(S(=O)(=O)c2ccc(C)cc2)C1c1ccccc1` (stereo not drawn) as the compound, how does the GFP+ MAC1+ double positive read?
A: 2.4%

Q: What about the outcome of the same compound?
A: inactive

Q: For `CCC1CCCCN1C(=O)CSc1nc(C)cc(C)n1` (stereo not drawn), which GFP+ MAC1+ double positive is on record?
A: 1.8%

Q: And the outcome?
A: inactive

Q: For `CC1CCCN(C(=O)Cn2c(=O)oc3cc(S(=O)(=O)N4CCCCC4C)ccc32)C1` (stereo not drawn), which GFP+ MAC1+ double positive is on record?
A: 2.1%

Q: What about the outcome of the same compound?
A: inactive

Q: For `C[C@H](NC(=O)c1nc[nH]c1C(=O)NCC(=O)OC(C)(C)C)C(=O)OCc1ccccc1`, which GFP+ MAC1+ double positive is on record?
A: 0.8%

Q: And the outcome?
A: inactive

Q: Which results are given for `COC(=O)c1sc(N2CCN(Cc3ccccc3)CC2)nc1N`?
A: GFP+ MAC1+ double positive: 0.5%; outcome: inactive

Q: What does the source list for `CCOC(=O)N1CCN(C(=O)C[C@@H]2C[C@@]3(C(=O)OC)CC(C)(C)CC=C3N(Cc3ccco3)C2=O)CC1`?
A: GFP+ MAC1+ double positive: 1.2%; outcome: inactive

Q: With `COc1cccc(NC(=S)C(C#N)=C2N(C)c3ccccc3N2C)c1` as the compound, how does the GFP+ MAC1+ double positive read?
A: 0.3%

Q: What about the outcome of the same compound?
A: inactive

Q: With `Nc1ncnc2c1ncn2[C@@H]1O[C@H](C(=O)N2CCCN(Cc3ccccc3F)CC2)[C@@H](O)[C@H]1O` as the compound, how does the GFP+ MAC1+ double positive read?
A: 1.3%

Q: And the outcome?
A: inactive

Q: With `CCOP(=O)(OCC)C(Cc1ccccc1)N=C(c1ccccc1)c1ccccc1` (stereo not drawn) as the compound, how does the GFP+ MAC1+ double positive read?
A: 1%

Q: What about the outcome of the same compound?
A: inactive

Q: Which results are given for `CCCCCCN1CCN(C2CN(Cc3cn(CCCCCC)nn3)S(=O)(=O)C2)CC1` (stereo not drawn)?
A: GFP+ MAC1+ double positive: 0.5%; outcome: inactive

Q: Which GFP+ MAC1+ double positive does the source give for `COc1ccc(CNC(=O)C2(CC3CC(c4ccccc4)=NO3)CCN(C(=O)c3cccc(O)c3)CC2)cc1` (stereo not drawn) here?
A: 1.8%

Q: And the outcome?
A: inactive

Q: Which GFP+ MAC1+ double positive does the source give for `COc1ccc(C(O)C(O)(C(=O)OC(C)C)c2ccc(C)cc2)cc1` (stereo not drawn) here?
A: 2.5%

Q: And the outcome?
A: inactive

Q: What does the source list for `CCOC(=O)c1cc2cc(OC)ccc2n1C1CCN(C)CC1`?
A: GFP+ MAC1+ double positive: 0.3%; outcome: inactive
